According to PubChem BioAssay AID777 (Sanford-Burnham Center for Chemical Genomics, 2007):
About 19,000 (20%) of roughly 96,000 compounds were called active. Not all results are given here. Values without a mark were called inactive.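 The calls were made as follows: active = blocking of liver enzyme CYP2C9 beyond about 50% at 5 µM (limit read from the data); inactive = the rest.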

Target: Cytochrome P450 2C9 (Homo sapiens) (UniProt P11712)
Assay: blockers of cytochrome P450 2C9 activity – biochemical, luminescence, ADME assay, primary screen (AID 777)
Settings: CYP2C9 Supersomes, luciferin-H conversion, at 5 µM, active compounds read high

Cytochrome P450 2C9 (Homo sapiens), sequence (P11712 whole entry, looked up): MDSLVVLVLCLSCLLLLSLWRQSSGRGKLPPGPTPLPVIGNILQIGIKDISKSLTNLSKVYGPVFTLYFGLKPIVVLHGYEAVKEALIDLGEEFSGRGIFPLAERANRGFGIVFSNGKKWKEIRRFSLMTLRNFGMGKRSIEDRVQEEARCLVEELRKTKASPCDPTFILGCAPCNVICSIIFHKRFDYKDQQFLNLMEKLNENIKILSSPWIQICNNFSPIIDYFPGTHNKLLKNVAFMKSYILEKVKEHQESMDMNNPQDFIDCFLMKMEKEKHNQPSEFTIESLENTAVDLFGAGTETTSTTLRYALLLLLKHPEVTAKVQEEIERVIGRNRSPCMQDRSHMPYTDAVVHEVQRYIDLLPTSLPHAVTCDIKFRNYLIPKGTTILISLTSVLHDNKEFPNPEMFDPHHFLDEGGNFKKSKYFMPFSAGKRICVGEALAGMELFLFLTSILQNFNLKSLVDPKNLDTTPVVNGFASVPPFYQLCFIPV

SMILES | inhibition
CCCc1nnc(NC(=O)CN2C(=O)c3ccccc3S2(=O)=O)s1 | 9.5%
O=C1CSC(c2ccccc2)N1c1nc(-c2ccc(Cl)cc2Cl)cs1 (stereo not drawn) | 21.8%
CC1=NN(c2cccc(Cl)c2)C(=O)C12CC(C)=C(C)CS2 (stereo not drawn) | 74.8% (active)
O=C(c1ccco1)N1CCN(C(=O)C2CC(c3ccc(Cl)c(Cl)c3)=NO2)CC1 (stereo not drawn) | 43.9%
CCOC(=O)N1CCN(C(=O)c2cn(C)c3ccc(S(=O)(=O)N4CCCC4)cc3c2=O)CC1 | -6.2%
Cc1nc2ccccc2c(-c2ccccc2)c1C(=O)c1ccccc1 | 19.7%
Cc1ccc(CNC(=O)CCCNC(=O)c2ccc(Cl)cc2)n1C | 80.5% (active)
O=C(NC1CCCCC1)n1c(=O)oc2cc(S(=O)(=O)N3CCCCC3)ccc21 | -56.7%
Cn1ncc(Br)c1C(=O)NCc1cccs1 | 1.5%
COc1ccc(N2C(=O)C3CCCN3C2c2cccc(OC)c2)cc1 (stereo not drawn) | 16.3%
CCCc1nc(-c2ccccc2O)n(-c2ccccc2)n1 | -16.7%
Cc1ccc(C(=O)Nc2ccccc2C(=O)NC2CCCCC2)cc1S(=O)(=O)N1CCOCC1 | 23.7%
CCOC(=O)CN1C(=O)C(O)(CC(=O)c2ccccn2)c2ccccc21 (stereo not drawn) | 26%
O=C(CCCN1C(=O)c2ccccc2C1=O)Oc1ccc(Cl)cc1 | 19.8%
COc1ccc(C(=O)N2CCc3cc(OC)c(OC)cc3C2c2cccc([N+](=O)[O-])c2)cc1 (stereo not drawn) | 64.4% (active)
C=CCSc1nc(Cc2ccc(Cl)cc2)nc2ccccc12 | 2.7%
CCOc1ccc(S(=O)(=O)NCCSc2ccccc2)cc1 | 75.7% (active)
CS(=O)(=O)N1CCN(C(=O)c2cc3ccccc3oc2=O)CC1 | -3.6%
COC(=O)NC1(C(F)(F)F)NC(=O)N(C2CCCCC2)C1=O (stereo not drawn) | 19.6%
CC(=O)Nc1cc2ccc(OC(C)=O)cc2oc1=O | -29.1%
O=C(CSc1ncccn1)NC(=O)NCc1ccccc1 | 5.8%
CCS(=O)(=O)Nc1ccc(C2=NN(S(=O)(=O)c3ccc(F)cc3)C(c3ccco3)C2)cc1 (stereo not drawn) | 87.7% (active)
CCOC(=O)c1[nH]c2ccccc2c1N=C(C)N(CC)CC | -6.5%
CCOC(=O)c1c(NC(=O)CSc2nnc(Cc3csc(N)n3)n2C)sc(C)c1C | 30.2%
Cc1cc2c(cc1C)N(C(=O)CN1C(=O)c3ccccc3C1=O)C(C)(C)c1ssc(=S)c1-2 | 78.2% (active)
COc1ccc2[nH]c3ccc(OC)cc3c2c1 | 26.8%
COCc1cc(C)nc2sc(C(=O)NC3CCCCC3)c(N)c12 | 4.7%
Cc1cc(OC(=O)c2ccc(Cl)cc2)cc(=O)n1C | 32%
